Calls of active or inactive are those of the source. How the source made its calls: active means hit-call score of the fitted dose curve at least 0.9, where 1 is the maximum; inactive means score below 0.9.

Read-out in experiment [1]: Interleukin-8 (IL8), CXCL8 (gene 3576)
The experiment can be described thus: BSK_CASM3C_IL8: BioMAP Diversity Plus: CASM3C Assay for Interleukin-8 (IL8) Biomarker Activity (AID 2283042).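 Further: IL-8 protein level quantified by ELISA.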 As to conditions: primary human coronary artery smooth muscle cells; actives raise or lower the signal.

Read-out in experiment [2]: Human Leukocyte Antigen - DR isotype (HLADR), HLA-DRA (gene 3122)
The experiment can be described thus: BSK_CASM3C_HLADR: BioMAP Diversity Plus: CASM3C Assay for Human Leukocyte Antigen - DR isotype (HLADR) Biomarker Activity (AID 2283043).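 Further: cell-surface HLA-DR protein level quantified by ELISA.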 As to conditions: primary human coronary artery smooth muscle cells; actives raise or lower the signal.

Read-out in experiment [3]: Macrophage colony-stimulating factor (MCSF), CSF1 (gene 1435)
The experiment can be described thus: BSK_CASM3C_MCSF: BioMAP Diversity Plus: CASM3C Assay for Macrophage colony-stimulating factor (MCSF) Biomarker Activity (AID 2283044).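 Further: M-CSF protein amount quantified by ELISA after 24 h exposure.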 Conditions: primary human coronary artery smooth muscle cells; actives raise or lower the signal.

Read-out in experiment [4]: Low-density lipoprotein receptor (LDLR), LDLR (gene 3949)
The experiment can be described thus: BSK_CASM3C_LDLR: BioMAP Diversity Plus: CASM3C Assay for Low-density lipoprotein receptor (LDLR) Biomarker Activity (AID 2283045).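 Further: LDLR protein level on the cell surface quantified by ELISA.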 Conditions: primary human coronary artery smooth muscle cells; actives raise or lower the signal.

Read-out in experiment [5]: Monocyte Chemoattractant Protein-1 (MCP1), CCL2 (gene 6347)
The experiment can be described thus: BSK_CASM3C_MCP1: BioMAP Diversity Plus: CASM3C Assay for Monocyte Chemoattractant Protein-1 (MCP1) Biomarker Activity (AID 2283046).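 Further: MCP-1 level quantified by ELISA 24 h after dosing.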 Conditions: primary human coronary artery smooth muscle cells; actives raise or lower the signal.

The nature of experiment [6]: BSK_CASM3C_Proliferation: Cell Proliferation Assessment in the BioMAP Diversity Plus: CASM3C Assay (AID 2283047).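 Further: sulforhodamine B total protein stain as relative cell number at 560 nm; sub-confluent cells exposed 48 h before staining; fitted both ways against DMSO so gain or loss of cell number.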 As to conditions: primary human coronary artery smooth muscle cells.
Read-out in experiment [7]: Monokine induced gamma interferon (MIG), CXCL9 (gene 4283)
The experiment can be described thus: BSK_CASM3C_MIG: BioMAP Diversity Plus: CASM3C Assay for Monokine induced gamma interferon (MIG) Biomarker Activity (AID 2283048).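 Further: MIG protein level measured by ELISA.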 Conditions: primary human coronary artery smooth muscle cells; actives raise or lower the signal.

Read-out in experiment [8]: serum amyloid A (SAA), SAA1 (gene 6288)
The experiment can be described thus: BSK_CASM3C_SAA: BioMAP Diversity Plus: CASM3C Assay for serum amyloid A (SAA) Biomarker Activity (AID 2283049).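 Further: SAA protein level quantified by ELISA.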 As to conditions: primary human coronary artery smooth muscle cells; actives raise or lower the signal.

Experiment [9] can be described thus: BSK_CASM3C_SRB: Viability Assessment in the BioMAP Diversity Plus: CASM3C Assay (AID 2283050).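 Further: total protein by SRB staining as cytotoxicity measure in parallel cultures; cells exposed to compound for 24 h.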 Conditions: primary human coronary artery smooth muscle cells.
Read-out in experiment [10]: Thrombomodulin, THBD (gene 7056)
The experiment can be described thus: BSK_CASM3C_Thrombomodulin: BioMAP Diversity Plus: CASM3C Assay for Thrombomodulin Biomarker Activity (AID 2283051).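 Further: thrombomodulin protein level measured by ELISA 24 h after dosing.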 Conditions: primary human coronary artery smooth muscle cells; actives raise or lower the signal.

Read-out in experiment [11]: Tissue Factor, F3 (gene 2152)
The experiment can be described thus: BSK_CASM3C_TissueFactor: BioMAP Diversity Plus: CASM3C Assay for Tissue Factor Biomarker Activity (AID 2283052).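 Further: cell surface tissue factor protein level read by ELISA.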 As to conditions: primary human coronary artery smooth muscle cells; actives raise or lower the signal.

Read-out in experiment [12]: Urokinase-type plasminogen activator receptor (uPAR), PLAUR (gene 5329)
The experiment can be described thus: BSK_CASM3C_uPAR: BioMAP Diversity Plus: CASM3C Assay for Urokinase-type plasminogen activator receptor (uPAR) Biomarker Activity (AID 2283054).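 Further: cell-surface uPAR protein level quantified by ELISA.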 Conditions: primary human coronary artery smooth muscle cells; actives raise or lower the signal.

Read-out in experiment [13]: Vascular cell adhesion molecule 1 (VCAM1), VCAM1 (gene 7412)
The experiment can be described thus: BSK_CASM3C_VCAM1: BioMAP Diversity Plus: CASM3C Assay for Vascular cell adhesion molecule 1 (VCAM1) Biomarker Activity (AID 2283055).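 Further: VCAM-1 protein level quantified by ELISA on the cells.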 As to conditions: primary human coronary artery smooth muscle cells; actives raise or lower the signal.

Read-out in experiment [14]: Collagen III, COL3A1 (gene 1281)
The experiment can be described thus: BSK_hDFCGF_CollagenIII: BioMAP Diversity Plus: hDFCGF Assay for Collagen III Biomarker Activity (AID 2283056). As to conditions: primary human foreskin fibroblasts; actives raise or lower the signal. The method in brief:
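ELISA readout of Collagen III in human dermal (foreskin) fibroblasts, taken 24 h post-treatment. Gain or loss relative to DMSO vehicle fitted in both directions.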

Read-out in experiment [15]: Epidermal growth factor receptor (EGFR), EGFR (gene 1956)
The experiment can be described thus: BSK_hDFCGF_EGFR: BioMAP Diversity Plus: hDFCGF Assay for Epidermal growth factor receptor (EGFR) Biomarker Activity (AID 2283057). Conditions: primary human foreskin fibroblasts; actives raise or lower the signal. The method in brief:
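Dosing human primary skin fibroblasts, then measuring surface EGFR by ELISA at 24 h, gives the endpoint; gains and losses relative to DMSO were fitted in both directions.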

Read-out in experiment [16]: Macrophage colony-stimulating factor (MCSF), CSF1 (gene 1435)
The experiment can be described thus: BSK_hDFCGF_MCSF: BioMAP Diversity Plus: hDFCGF Assay for Macrophage colony-stimulating factor (MCSF) Biomarker Activity (AID 2283060). As to conditions: primary human foreskin fibroblasts; actives raise or lower the signal. The method in brief:
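M-CSF levels read by ELISA at 24 h post-dosing in human skin fibroblasts. Parallel cultures stained with SRB assessed cytotoxicity at the same time point; response fitted in both directions against the DMSO baseline.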

The nature of experiment [17]: BSK_hDFCGF_SRB: Viability Assessment in the BioMAP Diversity Plus: hDFCGF Assay (AID 2283061).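 Further: cells exposed to compound for 24 h before the read.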 Conditions: primary human foreskin fibroblasts. The method in brief: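 Viability was read as total protein: after 10% TCA fixation, wells were stained with 0.1% sulforhodamine B and read at 560 nm. Primary human foreskin fibroblasts were dosed for 24 h, with bidirectional fitting versus DMSO.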

Experiment [18] in a line: BSK_hDFCGF_Proliferation: Cell Proliferation Assessment in the BioMAP Diversity Plus: hDFCGF Assay (AID 2283059).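 Further: curves fitted for both rise and fall of signal versus DMSO baseline.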 As to conditions: primary human foreskin fibroblasts. The method in brief: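 Sub-confluent human foreskin fibroblast cultures receive test chemical […]. Relative cell number is quantified by sulforhodamine B staining (0.1%, after 10% TCA fixation) at 560 nm, with bidirectional fitting referenced to DMSO.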

Read-out in experiment [19]: Interferon-gamma inducible Protein 10 (IP10), CXCL10 (gene 3627)
The experiment can be described thus: BSK_hDFCGF_IP10: BioMAP Diversity Plus: hDFCGF Assay for Interferon-gamma inducible Protein 10 (IP10) Biomarker Activity (AID 2283053). Conditions: primary human foreskin fibroblasts; actives raise or lower the signal. The method in brief: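 Cells: human dermal foreskin fibroblasts. Exposure: 24 h post-dosing. Detection: IP-10 ELISA, with values expressed against DMSO controls and fitted in both directions.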

Read-out in experiment [20]: Interleukin-8 (IL8), CXCL8 (gene 3576)
The experiment can be described thus: BSK_hDFCGF_IL8: BioMAP Diversity Plus: hDFCGF Assay for Interleukin-8 (IL8) Biomarker Activity (AID 2283058). As to conditions: primary human foreskin fibroblasts; actives raise or lower the signal. The method in brief:
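IL-8 levels read by ELISA at 24 hours after dosing human skin fibroblast cultures. Parallel SRB staining assessed overt cytotoxicity, and gain or loss of signal was fitted against DMSO control.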

For `CCCOC(=O)c1cc(O)c(O)c(O)c1`, the result in [1], in experiment [2], in experiment [3], in experiment [4], in [5] and in experiment [7] was inactive. Further, the outcome in experiment [8], in [9], in experiment [10], in experiment [11], in experiment [12] and in [13] was inactive. The result in experiment [14], in experiment [15], in [16] and in experiment [17] was inactive. The AC50 in experiment [6] is 6.82 µM (active).
In the case of `Cc1cc2c(cc1C(F)(F)F)N(C(=O)Nc1ccc(Oc3cccnc3C)nc1)CC2`, the result in [1], in [7], in [8], in experiment [11], in [14] and in experiment [15] was inactive. The half-maximal activity concentration (AC50) in [2] was 16.6 µM (active); in experiment [3], 30.6 µM (active); in experiment [4] it was 3.81 µM (active); in experiment [5] it was 28.3 µM (active); in experiment [6], 13.8 µM (active); in experiment [9], 26.3 µM (active). Also, the AC50 was 5.04 µM (active) in experiment [10]; 25 µM (active) in [12]; 31.1 µM (active) in experiment [13]; 1.94 µM (active) in experiment [18]; 27.6 µM (active) in experiment [17].
Consider `CC(=O)N1CCN(c2ccc(OC[C@H]3CO[C@](Cn4ccnc4)(c4ccc(Cl)cc4Cl)O3)cc2)CC1`, for which the result in experiment [1], in experiment [2], in experiment [5], in experiment [7], in [8] and in [9] was inactive. The result in [10], in experiment [11], in experiment [12], in experiment [13] and in [15] was inactive. The AC50 is 2.94 µM (active) in experiment [4]; 28 µM (active) in experiment [6]; 33.3 µM (active) in experiment [19]; 14 µM (active) in experiment [14]; 33.5 µM (active) in experiment [20]; 32.9 µM (active) in experiment [17].
In the case of `COc1ccc2cc(S(=O)(=O)N[C@H](CC(=O)N[C@H](Cc3ccc(CN4[C@H](C)CCC[C@@H]4C)cc3)C(=O)N(C)C(C)C)c3ccc4c(c3)OCO4)ccc2c1`, the outcome in experiment [1], in experiment [3], in experiment [5], in experiment [7], in experiment [8] and in experiment [11] was inactive. Moreover, the outcome in [12], in experiment [13], in experiment [15] and in [20] was inactive. The concentration at half-maximal activity (AC50) in [2] was 27.8 µM (active); in [4], 0.966 µM (active); in experiment [6], 24.9 µM (active); in experiment [9], 19.1 µM (active); in experiment [10], 7.64 µM (active); in experiment [14], 2.07 µM (active). The concentration at half-maximal activity (AC50) in [18] was 9.97 µM (active); in experiment [17] it was 27.7 µM (active).
As to `CN1C(=O)N(c2ccccc2Br)Cc2cnc(Nc3ccc4c(c3)OCC(CO)O4)nc21` (stereo not given), the AC50 in experiment [1] was 14.3 µM (active); in experiment [2], 11.5 µM (active); in experiment [3], 5.62 µM (active); in experiment [4], 37.8 µM (active); in [5], 9.73 µM (active); in experiment [6], 1.27 µM (active). The half-maximal activity concentration (AC50) in experiment [7] is 32.3 µM (active); in experiment [8], 5.98 µM (active); in experiment [9], 20 µM (active); in experiment [11], 952 nM (active); in experiment [12], 13.6 µM (active); in experiment [17], 19 µM (active). Further, the outcome in experiment [10], in [13], in experiment [14] and in experiment [15] was inactive.
For `Cc1ncc(CO)c(CO)c1O`, the result in experiment [1], in [2], in experiment [3], in [4], in experiment [5] and in [6] was inactive. The result in [7], in experiment [8], in [9], in experiment [10], in experiment [11] and in experiment [12] was inactive. The result in [13], in experiment [14], in experiment [15], in experiment [20] and in experiment [17] was inactive.
For the compound `OC12N=C(c3ccccc3)SC1Cc1cc(Cl)ccc12` (stereo not given), the outcome in experiment [1], in experiment [2], in [3], in experiment [4], in experiment [5] and in experiment [7] was inactive. Also, the result in experiment [8], in [9], in [10], in experiment [11], in [12] and in experiment [13] was inactive. Besides, the result in experiment [14], in [15], in experiment [20], in experiment [18] and in experiment [17] was inactive. Moreover, the AC50 in experiment [6] is 30.1 µM (active).
